PubChem BioAssay (NCI)
“And” between values parts separate entries of the source, which are not always exact repeats. Equal values may be shown once. The panel holds about 83,000 compounds, 20% with a hit somewhere; the sample as a whole holds those more often.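 Cell lines were cultured in 96-well plates, exposed to a single compound concentration, and assessed for percent growth 48 hours later.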 The source made the active and inactive calls.

Key:
Assay in all cases: NCI-60 one-dose screen, 48 h (100 = growth as untreated, 0 = no growth, -100 = all killed)
HCT-15 colon = tested on: HCT-15 colon
HT29 colon = tested on: HT29 colon
SNB-75 CNS = tested on: SNB-75 CNS
Protocol: Growth inhibition of the SNB-75 human tumor cell line is measured as a screen for anti-cancer activity. Cells are grown in 96 well plates and exposed to the test compound for 48 hours. Compounds are tested at a single concentration, which is 10^-5 M for most compounds. The reported endpoint is percent growth (GI% or GIPRCNT), where numbers from 0 - 100% represent growth inhibition, and numbers from -100% - 0 represent cell death. For example, a value of 40 represents 60% growth inhibition. A value of 0 means no net growth occurred over the course of the experiment. A value of -40 indicates 40% of cells at the beginning of the experiment died by the end of the experiment. A value of -100 means all cells are dead at the end of the experiment.
NCI-60 Human Tumor Cell Lines Screen was performed using the standard one-dose NCI protocol, which is described in more detail at https://dtp.cancer.gov/discovery_development/nci-60/default.htm.
Compounds with GIPRCNT values below 10 were considered active. Activity score was based on GIPRCNT using the following formula: […]
Score is 0 for GIPRCNT values of 100 or above, 50 for GIPRCNT values of 0, and 100 for GIPRCNT values of -100.

SNB-19 CNS = tested on: SNB-19 CNS
U251 CNS = tested on: U251 CNS
PC-3 prostate = tested on: PC-3 prostate
SK-MEL-5 melanoma = tested on: SK-MEL-5 melanoma
UACC-62 melanoma = tested on: UACC-62 melanoma
LOX IMVI melanoma = tested on: LOX IMVI melanoma
SK-MEL-28 melanoma = conditions: 10 µM

**Q.** How did the growth (HCT-15 colon; 10 µM) turn out when `CC[C@@]1(O)C(=O)OCc2c1cc1n(c2=O)Cc2cc3c(CN(C)C)c(O)ccc3nc2-1` was run?
**A.** 21.2% (inactive) and -10.4% (active)

**Q.** What about the growth (HT29 colon; 10 µM) of the same compound?
**A.** -15.4% (active) and -22.9% (active)

**Q.** And the growth (SNB-75 CNS; 10 µM)?
**A.** 2.72% (active) and -62.8% (active)

**Q.** And the growth (SNB-19 CNS; 10 µM)?
**A.** 16% (inactive) and 10.7% (inactive)

**Q.** And the growth (U251 CNS; 10 µM)?
**A.** -23% (active) and 2.06% (active)

**Q.** And the growth (PC-3 prostate; 10 µM)?
**A.** -1.74% (active)

**Q.** What about the growth (SK-MEL-5 melanoma; 10 µM) of the same compound?
**A.** -85.8% (active) and -77.4% (active)

**Q.** What about the growth (UACC-62 melanoma; 10 µM) of the same compound?
**A.** -73.1% (active) and -71.5% (active)

**Q.** And the growth (LOX IMVI melanoma; 10 µM)?
**A.** -14.1% (active) and -34.9% (active)

**Q.** And the growth (SK-MEL-28 melanoma)?
**A.** 19.5% (inactive)

**Q.** How did the growth (HCT-15 colon; 10 µM) turn out when `COc1ccc2sc3cccc(NCCN(C)C)c3c(=O)c2c1` was run?
**A.** 32.2% (inactive) and -29.5% (active)

**Q.** And the growth (HT29 colon; 10 µM)?
**A.** 5.38% (active) and -36.9% (active)

**Q.** What about the growth (SNB-75 CNS; 10 µM) of the same compound?
**A.** 51.8% (inactive) and -6.29% (active)

**Q.** What about the growth (SNB-19 CNS; 10 µM) of the same compound?
**A.** 63.9% (inactive) and 13.6% (inactive)

**Q.** And the growth (U251 CNS; 10 µM)?
**A.** -18.1% (active)

**Q.** And the growth (PC-3 prostate; 10 µM)?
**A.** 34.2% (inactive) and 21.1% (inactive)

**Q.** What about the growth (SK-MEL-5 melanoma; 10 µM) of the same compound?
**A.** 65.1% (inactive) and -98.2% (active)

**Q.** What about the growth (UACC-62 melanoma; 10 µM) of the same compound?
**A.** 64.4% (inactive) and -96.3% (active)

**Q.** And the growth (LOX IMVI melanoma; 10 µM)?
**A.** 17.1% (inactive) and -91% (active)

**Q.** What about the growth (SK-MEL-28 melanoma) of the same compound?
**A.** 85.8% (inactive) and -80.8% (active)

**Q.** For `CC/C(=C(\c1ccccc1)c1ccc(OCCN(C)C)cc1)c1ccccc1`, which growth (HCT-15 colon; 10 µM) is on record?
**A.** 7.63% (active)

**Q.** And the growth (HCT-15 colon; 12.5 µM)?
**A.** -65% (active)

**Q.** And the growth (HT29 colon; 10 µM)?
**A.** -11.2% (active)

**Q.** And the growth (HT29 colon; 12.5 µM)?
**A.** -66.6% (active)

**Q.** What about the growth (SNB-75 CNS; 10 µM) of the same compound?
**A.** 39.9% (inactive)

**Q.** And the growth (SNB-75 CNS; 12.5 µM)?
**A.** -4.48% (active)

**Q.** And the growth (SNB-19 CNS; 10 µM)?
**A.** 52.6% (inactive)

**Q.** What about the growth (SNB-19 CNS; 12.5 µM) of the same compound?
**A.** 1.19% (active)

**Q.** And the growth (U251 CNS; 10 µM)?
**A.** 4.8% (active)

**Q.** What about the growth (U251 CNS; 12.5 µM) of the same compound?
**A.** -84.3% (active)

**Q.** And the growth (PC-3 prostate; 10 µM)?
**A.** 34.4% (inactive)

**Q.** What about the growth (PC-3 prostate; 12.5 µM) of the same compound?
**A.** -30.7% (active)

**Q.** And the growth (SK-MEL-5 melanoma; 10 µM)?
**A.** -95.2% (active)

**Q.** And the growth (SK-MEL-5 melanoma; 12.5 µM)?
**A.** -94.3% (active)

**Q.** And the growth (UACC-62 melanoma; 12.5 µM)?
**A.** -90.5% (active)

**Q.** And the growth (LOX IMVI melanoma; 10 µM)?
**A.** -43.9% (active)

**Q.** What about the growth (LOX IMVI melanoma; 12.5 µM) of the same compound?
**A.** -99% (active)

**Q.** What about the growth (SK-MEL-28 melanoma) of the same compound?
**A.** 11.3% (inactive)

**Q.** For `CN(Cc1cnc2nc(N)nc(N)c2n1)c1ccc(C(=O)N[C@@H](CCC(=O)O)C(=O)O)cc1`, which growth (HCT-15 colon; 2.5 µM) is on record?
**A.** 28.5% (inactive)

**Q.** And the growth (HCT-15 colon; 10 µM)?
**A.** 36% (inactive)

**Q.** What about the growth (HT29 colon; 2.5 µM) of the same compound?
**A.** 29% (inactive)

**Q.** And the growth (HT29 colon; 10 µM)?
**A.** 25.9% (inactive)

**Q.** And the growth (SNB-75 CNS; 2.5 µM)?
**A.** 73.8% (inactive)

**Q.** And the growth (SNB-75 CNS; 10 µM)?
**A.** 66% (inactive)

**Q.** What about the growth (SNB-19 CNS; 2.5 µM) of the same compound?
**A.** 33.9% (inactive)

**Q.** What about the growth (SNB-19 CNS; 10 µM) of the same compound?
**A.** 29.5% (inactive)

**Q.** What about the growth (U251 CNS; 2.5 µM) of the same compound?
**A.** 34.1% (inactive)

**Q.** What about the growth (U251 CNS; 10 µM) of the same compound?
**A.** 38.3% (inactive)

**Q.** And the growth (PC-3 prostate; 2.5 µM)?
**A.** 33.8% (inactive)

**Q.** And the growth (PC-3 prostate; 10 µM)?
**A.** 37% (inactive)

**Q.** What about the growth (SK-MEL-5 melanoma; 2.5 µM) of the same compound?
**A.** 20% (inactive)

**Q.** And the growth (SK-MEL-5 melanoma; 10 µM)?
**A.** 3.31% (active)

**Q.** What about the growth (UACC-62 melanoma; 2.5 µM) of the same compound?
**A.** 24.5% (inactive)

**Q.** And the growth (UACC-62 melanoma; 10 µM)?
**A.** 16.8% (inactive)

**Q.** What about the growth (LOX IMVI melanoma; 2.5 µM) of the same compound?
**A.** 14.3% (inactive)

**Q.** And the growth (LOX IMVI melanoma; 10 µM)?
**A.** 16.3% (inactive)
